From PubChem BioAssay come the findings set out here.

Activity calls are given as the source filed them.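 The calls were made as follows, unless noted: active = inhibition of the reporter signal at or above 50%; inactive = inhibition below 50%.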

A short description of experiment [1]: inhibitors of TNFa-induced NFkB p65 translocation, primary screen, imaging, HUVEC, MLSMR starter and 10KST1 sets (AID 438;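 active = inhibition above 20% together with a positive visual image hit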;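 also: compound added about 3h40 before a 20 min TNFalpha stimulation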;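 as to inhibition: signal is the nuclear over cytoplasmic p65 intensity ratio per well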). Conditions: HUVEC TNFa-induced p65 nuclear translocation; cell count: measured here: nuclei count (cytotoxicity indicator), at 2.08 µM; inhibition: at 2 µM, stronger effect = higher value, 0% TNFa-plus-vehicle, 100% no-TNFa wells.
A short description of experiment [2]: reduction of polyQ htt aggregates in cells – imaging, exon1htt(103Q)mCFP cells, high-content imaging, primary screen (AID 483;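 active = visual image review flags a hit and inhibition of aggregation exceeds 20%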;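 also: compound exposure lasted 3 days before fixation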;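 as to nuclei count: percent of the per-plate median nuclei count of sample wells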). Particulars: exon1htt(103Q)mCFP cell line, aggregate imaging, at 2 µM; inhibition of aggregation: stronger effect = higher value; nuclei count: measured here: cell count, toxicity.
The nature of experiment [3]: endothelial E-selectin expression blockers – imaging, HUVEC, immunofluorescence, MLSMR starter and 10KST1 sets, primary screen (AID 487;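 active = visually confirmed hit in the image check and inhibition above 20%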;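 as to inhibition: signal is fraction of cell area covered by stained E-selectin grains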;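 as to nuclei count: 100% = median nuclei count of all wells on the same plate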). Particulars: HUVEC TNFalpha-induced E-selectin immunofluorescence imaging, at 2 µM; inhibition: stronger effect = higher value; nuclei count: measured here: cell number, toxicity.
The target in experiment [4] is Voltage-gated potassium channel subunit beta-2 (Rattus norvegicus) (UniProt P62483). Nature of the experiment: inhibitors of rat Kvbeta2 reductase activity – biochemical, NADPH fluorescence, primary screen (AID 622;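 active = fluorescence slope higher than the sample average by over 3 SD, cut at about -0.22 in these data, passing the limit was not always enough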;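 also: slope of raw intensity against log time taken from 70 to 1610 s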). Particulars: recombinant KvBeta, 4-cyanobenzaldehyde reduction, at 10 µM, stronger effect = higher value.
Experiment [5] has the same target. Nature of the experiment: enhancers of rat Kvbeta2 NADPH turnover – biochemical, NADPH fluorescence, primary screen (AID 623;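 active = NADPH fluorescence slope more negative than the mean of all samples by about 3 SD, 99.7% confidence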;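 also: fluorescence intensity change per second fitted from 20 to 320 s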). Conditions: Recombinant KvBeta, NADPH fluorescence decrease slope, 10 min; at 10 µM; stronger effect = lower value.
Experiment [6] concerns the target Alpha-2C adrenergic receptor (Homo sapiens) (UniProt P18825). Nature of the experiment: compounds altering alpha2C-coupled GIRK flux – cell-based, HEK293 alpha2C/GIRK1/2, thallium flux, primary screen (AID 624;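 active = fluorescence slope after compound addition differing from the mean of all screened samples at 99.7% confidence, in either direction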;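 also: slope of fluorescence ratio to pre-addition baseline per second over 15 to 24 s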). Particulars: thallium flux BTC fluorescence, at 10 µM, actives lie on both sides.
Experiment [7] is described as follows: blockers of RIG-like receptor reporter activation – cell-based, Sendai virus stimulus, luciferase, 10K MLSCN set, TLR/RLR signaling modifier project, primary screen (AID 602276;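 active = inhibition at or above 50% at 10 µM; inactive = inhibition below 50%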;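 also: firefly luciferase from ISG56 promoter only with Renilla not read in this screen; 0% = Sendai virus plus DMSO and 100% = medium plus DMSO without virus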). Conditions: HEK293 RL24 IRF3 luciferase reporter, at 10 µM, stronger effect = higher value. A general note: In a reporter assay the amount or activity of a reporter protein is the signal.
Experiment [8] is described as follows: TLR3 IRF3 reporter activation blockers – cell-based, poly I:C stimulus, luciferase, 10K MLSCN set, primary screen (AID 602277). Conditions: HEK293-TLR3 RL24 IRF3 luciferase reporter, at 10 µM, stronger effect = higher value.

Alpha-2C adrenergic receptor (Homo sapiens), sequence (P18825 whole entry, looked up): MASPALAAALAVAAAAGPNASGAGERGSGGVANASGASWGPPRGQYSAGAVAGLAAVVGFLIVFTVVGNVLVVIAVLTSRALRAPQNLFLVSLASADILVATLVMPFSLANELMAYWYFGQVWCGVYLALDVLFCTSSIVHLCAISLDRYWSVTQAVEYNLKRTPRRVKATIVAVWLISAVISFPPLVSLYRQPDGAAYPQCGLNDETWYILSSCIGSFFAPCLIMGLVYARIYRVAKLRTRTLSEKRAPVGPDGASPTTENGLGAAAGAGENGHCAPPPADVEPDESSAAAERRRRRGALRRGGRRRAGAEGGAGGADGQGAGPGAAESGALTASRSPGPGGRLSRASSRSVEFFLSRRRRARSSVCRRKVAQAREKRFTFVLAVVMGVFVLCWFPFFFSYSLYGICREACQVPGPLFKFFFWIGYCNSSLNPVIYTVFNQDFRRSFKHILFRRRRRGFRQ
Voltage-gated potassium channel subunit beta-2 (Rattus norvegicus), sequence (P62483 whole entry, looked up): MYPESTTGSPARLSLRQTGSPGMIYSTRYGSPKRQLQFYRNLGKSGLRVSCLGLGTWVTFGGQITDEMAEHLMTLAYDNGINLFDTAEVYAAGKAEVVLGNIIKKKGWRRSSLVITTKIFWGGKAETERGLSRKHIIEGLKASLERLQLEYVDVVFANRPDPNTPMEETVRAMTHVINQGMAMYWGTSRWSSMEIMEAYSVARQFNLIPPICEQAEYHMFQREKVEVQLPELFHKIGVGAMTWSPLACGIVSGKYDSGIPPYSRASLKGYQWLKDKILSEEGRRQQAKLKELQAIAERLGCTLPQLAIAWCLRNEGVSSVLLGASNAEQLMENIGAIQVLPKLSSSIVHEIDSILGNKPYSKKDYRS

In general, inhibition refers to the relative decrease from the control value, in per cent. Regarding `CC(C)C1C2=C(CC(C)(C)CC2=O)ON1c1ccccc1` (centres undefined), the cell count in experiment [1] amounted to 444. Moreover, the inhibition in experiment [1] is 0.5% (inactive); in experiment [3], -51.2% (inactive); in experiment [7], 14.4% (inactive); in experiment [8], 16.5% (inactive). Further, the inhibition of aggregation in experiment [2] is 9.1% (inactive). The figures for the nuclei count in experiment [2] and in experiment [3] were 86.8% and 115%, respectively. Further, the fluorescence slope in experiment [4] is -0.476 (inactive). The NADPH fluorescence slope in experiment [5] is -4.4e-05 (inactive). Also, in experiment [6], the slope was 0.0045 (inactive).

In the case of `CCOC(=O)CSC1=C(C#N)C(c2ccc(C)o2)CC(=O)N1` (centres undefined), the cell count in experiment [1] was 557. Moreover, the inhibition in experiment [1] is 14.4% (inactive); in experiment [3] it was -60% (inactive); in experiment [7], 10.4% (inactive); in experiment [8] it was 87.6% (active). Moreover, the inhibition of aggregation in experiment [2] was 29.1% (inactive). Moreover, the nuclei count stood at 3.4% in experiment [2] and 95% in experiment [3]. Further, the fluorescence slope in experiment [4] was -0.511 (inactive). For the same compound, in experiment [5], the NADPH fluorescence slope is -2e-05 (inactive). Also, the slope in experiment [6] is 0.00803 (inactive).

As for `C#CCN1C(=O)C(O)(CC(=O)c2cc(OC)ccc2OC)c2ccccc21` (centres undefined), the cell count in experiment [1] was found to be 841. The inhibition was -2.9% (inactive) in experiment [1], -183% (inactive) in experiment [3], 17.5% (inactive) in experiment [7] and 20% (inactive) in experiment [8]. Further, the inhibition of aggregation in experiment [2] is 1.3% (inactive). The figures for the nuclei count in experiment [2] and in experiment [3] were 97.5% and 124%, respectively. The fluorescence slope in experiment [4] is -0.411 (inactive). The NADPH fluorescence slope in experiment [5] was -3.9e-05 (inactive). Further, the slope in experiment [6] is 0.00497 (inactive).

In the case of `CCOc1ccccc1CNC(=O)CCN1C(=O)COc2ccccc21`, the cell count in experiment [1] amounted to 630. Further, the inhibition in experiment [1] is -1.8% (inactive); in experiment [3], -71.5% (inactive); in experiment [7], 12.2% (inactive); in experiment [8] it was 2.75% (inactive). In experiment [2], the inhibition of aggregation was -12.2% (inactive). In addition, the nuclei count in experiment [2] worked out at 47.7%; in experiment [3] it was 94.5%. Also, the fluorescence slope in experiment [4] is -0.379 (inactive). Also, the NADPH fluorescence slope in experiment [5] is -2.3e-05 (inactive). Moreover, the slope in experiment [6] was 0.00611 (inactive).

Consider `Fc1ccc(NCc2nnc(SCc3nnc(-c4ccccc4)o3)n2CC2CCCO2)cc1` (centres undefined), for which the cell count in experiment [1] is 571. For the same compound, the inhibition in experiment [1] was -9.7% (inactive); in experiment [3], 14.2% (inactive); in experiment [7], -28.3% (inactive); in experiment [8], -12.4% (inactive). Further, the inhibition of aggregation in experiment [2] was -6% (inactive). Further, the nuclei count in experiment [2] came out at 56.6%; in experiment [3], 90.9%. In experiment [4], the fluorescence slope is -0.528 (inactive). Also, the NADPH fluorescence slope in experiment [5] was 3.2e-05 (inactive). In addition, the slope in experiment [6] is 0.00596 (inactive).

With `CCOc1ccc(C2C(C#N)=C(N)Oc3cc(C)n(CCN(C)C)c(=O)c32)cc1OCC` (centres undefined), the cell count in experiment [1] was 587. The inhibition was -7.4% (inactive) in experiment [1], 11.8% (inactive) in experiment [3], 14.3% (inactive) in experiment [7] and 38.2% (inactive) in experiment [8]. Moreover, in experiment [2], the inhibition of aggregation is 1.7% (inactive). Further, the values for the nuclei count in experiment [2] and in experiment [3] were 98.3% and 93.1%, respectively. Further, the fluorescence slope in experiment [4] is -0.588 (inactive). Besides, in experiment [5], the NADPH fluorescence slope was -4.4e-05 (inactive). For the same compound, in experiment [6], the slope was 0.00685 (inactive).

As to `COc1ccccc1CNC(=O)C1CCCN(S(=O)(=O)c2cccc3cccnc23)C1` (centres undefined), in experiment [1], the cell count was 783. Moreover, the inhibition in experiment [1] was -5.1% (inactive); in experiment [3], -38.9% (inactive); in experiment [7], 3.46% (inactive); in experiment [8], 26.9% (inactive). Moreover, in experiment [2], the inhibition of aggregation was -33.4% (inactive). The nuclei count in experiment [2] is 102%; in experiment [3], 108%. Further, the fluorescence slope in experiment [4] is -0.592 (inactive). In addition, the NADPH fluorescence slope in experiment [5] is -5.8e-05 (inactive). Besides, in experiment [6], the slope was 0.00706 (inactive).

For the compound `CC(C)N(C(=O)N1CCC(c2nc(-c3ccncc3)no2)CC1)C(C)C`, the cell count in experiment [1] was determined as 653. Besides, the inhibition was -7.5% (inactive) in experiment [1], -95.9% (inactive) in experiment [3], 0.899% (inactive) in experiment [7] and -5.83% (inactive) in experiment [8]. In addition, in experiment [2], the inhibition of aggregation is 8.3% (inactive). The nuclei count came out at 102% in experiment [2] and 106% in experiment [3]. Further, the fluorescence slope in experiment [4] is -0.354 (inactive). The NADPH fluorescence slope in experiment [5] was -3.3e-05 (inactive). In addition, the slope in experiment [6] was 0.00413 (inactive).

`CCCCS(=O)(=O)NC1=NCN(CCOC(=O)c2ccccc2)CN1`: in experiment [1], the cell count was 305. In addition, the inhibition in experiment [1] is 0.8% (inactive); in experiment [3] it was -50.4% (inactive); in experiment [7], 13.9% (inactive); in experiment [8] it was 20.7% (inactive). Besides, the inhibition of aggregation in experiment [2] was 5.7% (inactive). The nuclei count stood at 116% in experiment [2] and 112% in experiment [3]. In addition, the fluorescence slope in experiment [4] was -0.496 (inactive). Further, the NADPH fluorescence slope in experiment [5] was -4.1e-05 (inactive). In addition, the slope in experiment [6] was 0.0043 (inactive).

In the case of `Cn1c(SCC(=O)Nc2ccc3c(c2)oc2ccccc23)nnc1-c1ccccc1`, in experiment [1], the cell count stood at 403. Also, the inhibition in experiment [1] is -1.1% (inactive); in experiment [3], -52.8% (inactive); in experiment [7] it was -1.19% (inactive); in experiment [8] it was -25.5% (inactive). Further, the inhibition of aggregation in experiment [2] is 4.5% (inactive). Moreover, the nuclei count was determined as 96.1% in experiment [2] and 109% in experiment [3]. The fluorescence slope in experiment [4] is -0.515 (inactive). Further, the NADPH fluorescence slope in experiment [5] is -0.000134 (active). Besides, the slope in experiment [6] is 0.0032 (inactive).

Regarding `COc1ccc(Br)cc1CNC(=O)C1CCCN(S(C)(=O)=O)C1` (centres undefined), the cell count in experiment [1] worked out at 949. Besides, the inhibition in experiment [1] was -7.5% (inactive); in experiment [3], -129% (inactive); in experiment [7] it was 5.73% (inactive); in experiment [8], 33.6% (inactive). Besides, in experiment [2], the inhibition of aggregation was -7.3% (inactive). The nuclei count in experiment [2] was found to be 114%; in experiment [3], 113%. The fluorescence slope in experiment [4] is -0.362 (inactive). Also, the NADPH fluorescence slope in experiment [5] was -5.7e-05 (inactive). For the same compound, the slope in experiment [6] was 0.00566 (inactive).

On to `CCOC(=O)C(NC(=O)OC(C)C)(Nc1nccs1)C(F)(F)F` (centres undefined), for which, in experiment [1], the cell count was determined as 636. Further, the inhibition was 10.6% (inactive) in experiment [1], 22.7% (inactive) in experiment [3], 8.51% (inactive) in experiment [7] and 27.8% (inactive) in experiment [8]. Besides, the inhibition of aggregation in experiment [2] was -13.3% (inactive). Moreover, the nuclei count was found to be 98.7% in experiment [2] and 108% in experiment [3]. Further, the fluorescence slope in experiment [4] is -0.608 (inactive). In addition, the NADPH fluorescence slope in experiment [5] is -5.2e-07 (inactive). In addition, the slope in experiment [6] is 0.00583 (inactive).

With `CC(=O)CCc1c(C)[nH]c2ccccc2c1=O`, in experiment [1], the cell count stood at 360. The inhibition in experiment [1] is 9.1% (inactive); in experiment [3] it was -3.8% (inactive); in experiment [7], -9.69% (inactive); in experiment [8], -2.97% (inactive). Also, in experiment [2], the inhibition of aggregation was -8.9% (inactive). Also, the nuclei count in experiment [2] came to 123%; in experiment [3], 102%. The fluorescence slope in experiment [4] is -0.523 (inactive). In addition, the NADPH fluorescence slope in experiment [5] was 6.6e-05 (inactive). The slope in experiment [6] was 0.00588 (inactive).

In the case of `CCOC(=O)c1ccc(N=c2sc(C(=O)OC)cc(=O)n2Cc2ccco2)cc1`, the cell count in experiment [1] is 514. Also, the inhibition in experiment [1] is -8% (inactive); in experiment [3], 0.2% (inactive); in experiment [7], -17.5% (inactive); in experiment [8], 77.4% (active). Moreover, in experiment [2], the inhibition of aggregation is -5.9% (inactive). The nuclei count was 107% in experiment [2] and 112% in experiment [3]. For the same compound, the fluorescence slope in experiment [4] is -0.608 (inactive). The NADPH fluorescence slope in experiment [5] is -4.8e-05 (inactive). For the same compound, the slope in experiment [6] is 0.00678 (inactive).
